In PubChem BioAssay AID1159580 (chemical genetic matrix, 2015):
Where “and” joins values, the source holds several entries; their conditions need not be identical. Identical values can stand only once. Hit rate of the full screen: of about 5,500 compounds, about 2,000 (36%) were called active. About 18% were inconclusive and are not listed. Rule as the data show it: active = normalized growth mostly below about 0.91 (no sharp cut-off); inconclusive = no clear call, values can overlap the other calls; inactive = mostly above about 0.92. Some of the results follow.

Test: chemical genetic growth profiling, strain panel (AID 1159580);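 also: tested at 20 µM; growth read once vehicle control cultures reached saturation at 30 °C; 1 = growth at the plate median or of vehicle wells; lower values mean less growth of the strain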
Settings: growth OD

Measured: normalized growth

COc1ccc(-c2coc3cc(O)cc(O)c3c2=O)cc1
active: S. cerevisiae deletion strains, locus YAL013W, strain DEP1, hits give low values 0.497 | S. cerevisiae deletion strains, locus YBR229C, strain ROT2, hits give low values 0.77 | S. cerevisiae deletion strains, locus YCL029C, strain bik1, hits give low values 0.496 | S. cerevisiae deletion strains, locus YDL035C, strain GPR1, hits give low values 0.241 | S. cerevisiae deletion strains, locus YDL074C, strain BRE1, hits give low values 0.261 | S. cerevisiae deletion strains, locus YDL101C, strain DUN1, hits give low values 0.358 | S. cerevisiae deletion strains, locus YDL134C, strain PPH21, hits give low values 0.295 | S. cerevisiae deletion strains, locus YDL185W, strain tfp1, hits give low values 0.899 | S. cerevisiae deletion strains, locus YDL192W, strain arf1, hits give low values 0.28 | S. cerevisiae deletion strains, locus YDR101C, strain arx1, hits give low values 0.504 | S. cerevisiae deletion strains, locus YDR150W, strain NUM1, hits give low values 0.323 | S. cerevisiae deletion strains, locus YDR162C, strain NBP2, hits give low values 0.12 | S. cerevisiae deletion strains, locus YDR318W, strain mcm21, hits give low values 0.265 | S. cerevisiae deletion strains, locus YDR388W, hits give low values 0.286 | S. cerevisiae deletion strains, locus YDR502C, strain sam2, hits give low values 0.287 | S. cerevisiae deletion strains, locus YEL061C, strain CIN8, hits give low values 0.206 | S. cerevisiae deletion strains, locus YER110C, hits give low values 0.539 | S. cerevisiae deletion strains, locus YER155C, strain BEM2, hits give low values 0.199 | S. cerevisiae deletion strains, locus YER167W, strain BCK2, hits give low values 0.178 | S. cerevisiae deletion strains, locus YGL078C, strain dbp3, hits give low values 0.649 | S. cerevisiae deletion strains, locus YGL086W, strain mad1, hits give low values 0.258 | S. cerevisiae deletion strains, locus YGL248W, strain PDE1, hits give low values 0.286 | S. cerevisiae deletion strains, locus YGR078C, strain PAC10, hits give low values 0.227 | S. cerevisiae deletion strains, locus YGR135W, strain pre9, hits give low values 0.314 | S. cerevisiae deletion strains, locus YGR229C, strain SMI1, hits give low values 0.196 | S. cerevisiae deletion strains, locus YGR252W, strain gcn5, hits give low values 0.507 | S. cerevisiae deletion strains, locus YHR030C, strain SLT2, hits give low values 0.248 and 0.299 | S. cerevisiae deletion strains, locus YHR079C, strain IRE1 (second series), hits give low values 0.526 | S. cerevisiae deletion strains, locus YHR079C, strain IRE1, hits give low values 0.293 | S. cerevisiae deletion strains, locus YHR094C, strain hxt1, hits give low values 0.627 | S. cerevisiae deletion strains, locus YHR129C, strain ARP1, hits give low values 0.363 | S. cerevisiae deletion strains, locus YHR200W, strain rpn10, hits give low values 0.513 | S. cerevisiae deletion strains, locus YIL066C, strain RNR3, hits give low values 0.361 | S. cerevisiae deletion strains, locus YIL073C, strain SPO22, hits give low values 0.532 | S. cerevisiae deletion strains, locus YIL125W, strain kgd1, hits give low values 0.697 | S. cerevisiae deletion strains, locus YIR030C, strain dcg1, hits give low values 0.465 | S. cerevisiae deletion strains, locus YJL095W, strain BCK1, hits give low values 0.172 and 0.287 | S. cerevisiae deletion strains, locus YJL134W, strain LCB3, hits give low values 0.7 | S. cerevisiae deletion strains, locus YJL168C, strain set2, hits give low values 0.888 | S. cerevisiae deletion strains, locus YJL187C, strain SWE1 (second series), hits give low values 0.353 | S. cerevisiae deletion strains, locus YJR043C, strain POL32, hits give low values 0.374 | S. cerevisiae deletion strains, locus YJR066W, strain TOR1, hits give low values 0.16 | S. cerevisiae deletion strains, locus YJR075W, strain HOC1, hits give low values 0.179 | S. cerevisiae deletion strains, locus YKL009W, strain mrt4, hits give low values 0.484 | S. cerevisiae deletion strains, locus YKL085W, strain MDH1 (second series), hits give low values 0.604 | S. cerevisiae deletion strains, locus YKL085W, strain MDH1, hits give low values 0.604 | S. cerevisiae deletion strains, locus YKL190W, strain CNB1, hits give low values 0.223 | S. cerevisiae deletion strains, locus YKR001C, strain vps1, hits give low values 0.189 | S. cerevisiae deletion strains, locus YLR039C, strain RIC1, hits give low values 0.241 | S. cerevisiae deletion strains, locus YLR058C, strain SHM2, hits give low values 0.365 | S. cerevisiae deletion strains, locus YLR102C, strain apc9, hits give low values 0.625 | S. cerevisiae deletion strains, locus YLR113W, strain HOG1, hits give low values 0.332 | S. cerevisiae deletion strains, locus YLR262C, strain YPT6, hits give low values 0.181 | S. cerevisiae deletion strains, locus YLR268W, strain sec22, hits give low values 0.211 | S. cerevisiae deletion strains, locus YLR330W, strain CHS5, hits give low values 0.356 | S. cerevisiae deletion strains, locus YLR342W, strain FKS1 (second series), hits give low values 0.289 | S. cerevisiae deletion strains, locus YLR371W, strain rom2, hits give low values 0.493 | S. cerevisiae deletion strains, locus YLR418C, strain cdc73, hits give low values 0.192 | S. cerevisiae deletion strains, locus YML016C, strain PPZ1, hits give low values 0.444 | S. cerevisiae deletion strains, locus YML032C, strain rad52, hits give low values 0.449 | S. cerevisiae deletion strains, locus YML124C, strain tub3, hits give low values 0.449 | S. cerevisiae deletion strains, locus YMR078C, strain ctf18, hits give low values 0.407 | S. cerevisiae deletion strains, locus YMR223W, strain ubp8, hits give low values 0.297 | S. cerevisiae deletion strains, locus YMR263W, strain SAP30, hits give low values 0.424 | S. cerevisiae deletion strains, locus YMR307W, strain GAS1, hits give low values 0.148 | S. cerevisiae deletion strains, locus YNL067W, strain RPL9B, hits give low values 0.234 | S. cerevisiae deletion strains, locus YNL128W, strain TEP1, hits give low values 0.272 | S. cerevisiae deletion strains, locus YNL153C, strain GIM3, hits give low values 0.439 | S. cerevisiae deletion strains, locus YNL183C, strain NPR1, hits give low values 0.228 | S. cerevisiae deletion strains, locus YNL233W, strain BNI4, hits give low values 0.242 | S. cerevisiae deletion strains, locus YNL250W, strain rad50, hits give low values 0.789 | S. cerevisiae deletion strains, locus YNL271C, strain bni1, hits give low values 0.623 | S. cerevisiae deletion strains, locus YNL298W, strain CLA4, hits give low values 0.459 | S. cerevisiae deletion strains, locus YNL307C, strain MCK1, hits give low values 0.114 | S. cerevisiae deletion strains, locus YNL322C, strain KRE1, hits give low values 0.337 | S. cerevisiae deletion strains, locus YNR052C, strain pop2, hits give low values 0.656 | S. cerevisiae deletion strains, locus YOL006C, strain TOP1, hits give low values 0.29 | S. cerevisiae deletion strains, locus YOL147C, strain pex11, hits give low values 0.362 | S. cerevisiae deletion strains, locus YOR061W, strain CKA2, hits give low values 0.432 | S. cerevisiae deletion strains, locus YOR069W, strain VPS5, hits give low values 0.501 | S. cerevisiae deletion strains, locus YOR136W, strain idh2, hits give low values 0.304 | S. cerevisiae deletion strains, locus YOR144C, strain elg1, hits give low values 0.652 | S. cerevisiae deletion strains, locus YOR184W, strain ser1, hits give low values 0.111 | S. cerevisiae deletion strains, locus YOR231W, strain MKK1, hits give low values 0.288 | S. cerevisiae deletion strains, locus YOR316C, strain cot1, hits give low values 0.636 | S. cerevisiae deletion strains, locus YPL055C, strain LGE1, hits give low values 0.176 | S. cerevisiae deletion strains, locus YPL241C, strain CIN2, hits give low values 0.289 | S. cerevisiae deletion strains, locus YPL256C, strain CLN2, hits give low values 0.345 | S. cerevisiae deletion strains, locus YPR119W, strain clb2, hits give low values 0.308 | S. cerevisiae deletion strains, locus YPR163C, strain tif3, hits give low values 0.207 | S. cerevisiae deletion strains, locus YPR167C, strain met16, hits give low values 0.44 | S. cerevisiae deletion strains, strain wtn01, hits give low values 0.226 | S. cerevisiae strains, strain wild type, hits give low values 0.244
inactive: S. cerevisiae deletion strains, locus YBR021W, strain FUR4, hits give low values 0.988 | S. cerevisiae deletion strains, locus YKL068W, hits give low values 0.964 | S. cerevisiae deletion strains, locus YOL012C, strain htz1 0.231 | S. cerevisiae deletion strains, locus YPR141C, strain kar3, hits give low values 0.935
